Measurements from PubChem BioAssay.
Several values for one entry are separate records, joined by “and”; a condition that tells them apart may be missing. Identical values can stand only once. Activity calls are given as the source filed them. Unless noted, no rule for the calls is given here.

What was measured:
[1] = compound effects on lung adenocarcinoma cell viability – A549, calcein-AM fluorescence, 48 h, basal, profiling panel (AID 1162); conditions: higher = more signal; also: test concentration not given here
[2] = compound effects on differentiated 3T3-L1 adipocyte viability – cell-based, 3T3-L1 adipocytes, calcein-AM fluorescence, 48 h, basal, profiling panel (AID 1163); conditions: 3T3-L1 adipocytes viability, higher = more signal; also: test concentration not given here
[3] = compound effects on hepatocellular carcinoma cell viability – HepG2, calcein-AM fluorescence, 48 h, basal, profiling panel (AID 1164); conditions: higher = more signal; also: test concentration not given here
[4] = compound effects on multiple myeloma cell viability – MM1S, calcein-AM fluorescence, 48 h, basal, profiling panel (AID 1165); conditions: higher = more signal; also: test concentration not given here
[5] = calcein-AM signal in unstimulated myeloma cells – cell-based, calcein-AM fluorescence, 48 h, PK04 Diversity Set, profiling panel (AID 1166); conditions: RPMI8226 myeloma viability, higher = more signal;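 also: cells grown under basal conditions without added stimulus; test concentration not given here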
[6] = JC-1 mitochondrial signal, unstimulated HepG2 cells – cell-based, JC-1 fluorescence, 24 h, 100 nL compound, profiling panel (AID 1167); conditions: HepG2 mitochondrial potential, higher = more signal; also: test concentration not given here
[7] = JC-1 mitochondrial signal, unstimulated adipocytes – cell-based, JC-1 fluorescence, 3T3-L1 adipocytes, 24 h, 100 nL compound, profiling panel (AID 1168); conditions: JC-1 mitochondrial fluorescence, higher = more signal, called active from +8 up or from −8 down; also: test concentration not given here
[8] = JC-1 mitochondrial signal, unstimulated myeloma cells – cell-based, JC-1 fluorescence, RPMI8226, 24 h, 100 nL compound, profiling panel (AID 1169); conditions: JC-1 mitochondrial potential fluorescence, higher = more signal; also: test concentration not given here
[9] = JC-1 mitochondrial signal, unstimulated MM1S myeloma – cell-based, JC-1 fluorescence, 24 h, 100 nL compound, profiling panel (AID 1170); conditions: MM1S mitochondrial potential, higher = more signal; also: test concentration not given here
[10] = resazurin metabolic signal in A549 cells – cell-based, resazurin fluorescence, 24 h, PK04 Diversity Set, profiling panel (AID 1171); conditions: A549 viability, higher = more signal, called active from +8 up or from −8 down; also: test concentration not given here
[11] = resazurin metabolic signal in HepG2 cells – cell-based, resazurin fluorescence, 24 h, PK04 Diversity Set, profiling panel (AID 1172); conditions: HepG2 viability, higher = more signal; also: test concentration not given here
[12] = budding yeast growth changes without added modifier – OD600, strain BY4716, 24 h, basal condition, primary screen (AID 1173); conditions: S. cerevisiae BY4716 growth, OD600, 24 h; higher = more signal, called active from +8 up or from −8 down
[13] = viability profiling in MM1S myeloma cells – cell-based, resazurin fluorescence, basal, 24 h, PK04 Diversity Set, profiling panel (AID 1174); conditions: higher = more signal, called active from +8 up or from −8 down; also: test concentration not given here
[14] = target: Dihydroorotate dehydrogenase (quinone), mitochondrial (Plasmodium falciparum (isolate 3D7)) (UniProt Q08210); assay: inhibition of P. falciparum DHODH – biochemical, C-terminal His tag, absorbance 600 nm, primary screen (AID 1175); conditions: PfDHODH enzyme, DCIP absorbance 600 nm; higher = more signal, called active from +8 up or from −8 down;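 also: recombinant parasite enzyme with a five histidine tag at its C terminus; test concentration not given here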
Sequence of Dihydroorotate dehydrogenase (quinone), mitochondrial (Plasmodium falciparum (isolate 3D7)) (Q08210 whole entry, looked up): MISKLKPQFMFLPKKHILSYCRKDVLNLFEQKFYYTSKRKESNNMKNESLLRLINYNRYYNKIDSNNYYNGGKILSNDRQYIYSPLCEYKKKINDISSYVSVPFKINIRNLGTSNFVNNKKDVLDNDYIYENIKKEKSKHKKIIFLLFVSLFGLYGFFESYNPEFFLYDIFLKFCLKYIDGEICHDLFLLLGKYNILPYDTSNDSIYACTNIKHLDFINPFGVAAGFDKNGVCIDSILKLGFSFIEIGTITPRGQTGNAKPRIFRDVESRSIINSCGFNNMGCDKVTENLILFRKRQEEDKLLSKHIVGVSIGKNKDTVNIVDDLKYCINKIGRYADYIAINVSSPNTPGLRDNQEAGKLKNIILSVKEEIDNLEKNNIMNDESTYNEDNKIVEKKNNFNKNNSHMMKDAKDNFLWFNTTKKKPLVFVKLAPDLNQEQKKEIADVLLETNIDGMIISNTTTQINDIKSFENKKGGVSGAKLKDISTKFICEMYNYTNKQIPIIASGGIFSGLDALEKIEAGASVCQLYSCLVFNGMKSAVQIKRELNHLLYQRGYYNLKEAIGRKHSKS

[15] = inhibition of PAO1 biofilm formation – strain PAO1, LB-PBS medium, absorbance 600 nm, primary screen (AID 1176); also: test concentration not given here; conditions: P. aeruginosa PAO1 growth/biofilm, A600, 12 h; higher = more signal
[16] = growth modulation of vineyard yeast isolate – strain RM11-1a, OD600, basal, 24 h, primary screen (AID 1177);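 also: cultures grown under basal conditions with no added stressor; test concentration not given here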; conditions: S. cerevisiae RM11-1a growth, OD600, 24 h; higher = more signal, called active from +8 up or from −8 down
[17] = growth of efflux-deficient E. coli DRC39 – strain DRC39, OD650, 24 h, E. coli filamentation inducers, primary screen (AID 1178);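 also: growth measured as culture turbidity by optical density at 650 nm; test concentration not given here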; conditions: E. coli DRC39 acrAB, higher = more signal, called active from +8 up or from −8 down
[18] = growth of efflux-deficient E. coli DRC39 – strain DRC39, OD650, 48 h, E. coli filamentation inducers, primary screen (AID 1179);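 also: screen aims at cell division blockers that make cells filament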; conditions: E. coli DRC39 delta-acrAB growth, higher = more signal, called active from +8 up or from −8 down
[19] = viability profiling in RPMI8226 myeloma cells – cell-based, resazurin fluorescence, basal, 24 h, PK04 Diversity Set, profiling panel (AID 1180); conditions: higher = more signal;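 also: RPMI8826 multiple myeloma cell line at 5000 cells per well; test concentration not given here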
[20] = target: E3 ubiquitin-protein ligase XIAP (Homo sapiens) (UniProt P98170); assay: small molecules binding XIAP protein – biophysical, small-molecule microarray, fluorescence 635 nm, primary screen (AID 1181); conditions: higher = more signal;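 also: score merges 667 nm emission and signal to noise over triplicate slides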
Sequence of E3 ubiquitin-protein ligase XIAP (Homo sapiens) (P98170 whole entry, looked up): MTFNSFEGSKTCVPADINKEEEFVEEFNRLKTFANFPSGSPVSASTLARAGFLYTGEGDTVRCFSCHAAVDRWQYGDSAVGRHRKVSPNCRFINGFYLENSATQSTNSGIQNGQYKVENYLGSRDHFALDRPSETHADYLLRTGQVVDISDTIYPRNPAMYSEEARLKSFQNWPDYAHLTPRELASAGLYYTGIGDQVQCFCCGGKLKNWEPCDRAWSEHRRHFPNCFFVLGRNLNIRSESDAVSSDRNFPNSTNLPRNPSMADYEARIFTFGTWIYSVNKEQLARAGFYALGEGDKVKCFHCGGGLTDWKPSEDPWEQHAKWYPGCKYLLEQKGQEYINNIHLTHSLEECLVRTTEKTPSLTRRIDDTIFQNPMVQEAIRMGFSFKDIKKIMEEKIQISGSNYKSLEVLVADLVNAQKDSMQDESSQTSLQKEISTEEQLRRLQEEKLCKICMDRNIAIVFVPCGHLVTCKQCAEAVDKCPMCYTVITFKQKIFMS

| SMILES | z-score [1] | z-score [2] | z-score [3] | z-score [4] | z-score [5] | z-score [6] | z-score [7] | z-score [8] | z-score [9] | z-score [10] | z-score [11] | z-score [12] | z-score [13] | composite z-score [14] | z-score [15] | z-score [16] | z-score [17] | z-score [18] | z-score [19] | composite z-score [20] |
| --- | --- | --- | --- | --- | --- | --- | --- | --- | --- | --- | --- | --- | --- | --- | --- | --- | --- | --- | --- | --- |
| CC(C)CCN1CCc2nc(-c3ccccc3)c3c(c2C1)CO[C@@H](C)C3 | -0.0742 | -0.626 | 1.15 | -1.18 | 0.0677 | 0.361 | -0.395 (inactive) | -0.173 | 0.324 | -0.191 (inactive) | -0.123 | -1.08 (inactive) | -0.0881 (inactive) | -0.363 (inactive) | -0.188 (inactive) | 0.396 (inactive) | 0.66 (inactive) | 0.0602 (inactive) | 0.129 | 0.201 |
| C=CCN(C(=O)C1N(C(C)(C)CO)C(=O)C2C(C(=O)O)C3C=CC21O3)C(C)(C)C (centres undefined) | -0.209 and -0.173 | -0.72 and 0.343 | 0.384 and 0.816 | 0.676 and 0.647 | 0.0691 and 0.0574 | -0.896 and 0.142 | -0.308 (inactive) and 0.228 (inactive) | 0.669 and -0.287 | 0.88 and 0.351 | -0.777 (inactive) and -0.128 (inactive) | -0.724 and -0.381 | 1 (inactive) and 0.053 (inactive) | -0.638 (inactive) and 0.113 (inactive) | 1.3 (inactive) and -0.307 (inactive) | -0.456 (inactive) and 0.109 (inactive) | 1.16 (inactive) and 1.25 (inactive) | -0.706 (inactive) and 0.32 (inactive) | -0.687 (inactive) and 0.356 (inactive) | -0.319 and -0.0012 | -0.326 and -0.212 |
| CC(CO)N1C(=O)[C@@H]2C3C(=O)OCCC=C[C@H]3OC23C=CCN(Cn2nnc4ccccc42)C(=O)[C@@H]13 (some centres undefined) | -0.515 and 0.432 | -0.101 and 0.061 | -0.562 and -0.713 | 0.922 and -0.0987 | -0.28 and 0.0829 | -1.01 and -0.375 | -0.259 (inactive) and -1.12 (inactive) | 0.46 and -0.0108 | 0.198 and -0.363 | -0.116 (inactive) and 0.785 (inactive) | 0.576 and 0.999 | 0.771 (inactive) and 0.283 (inactive) | -0.415 (inactive) and -0.0046 (inactive) | -4.99 (inactive) and -0.478 (inactive) | 0.55 (inactive) and 0.798 (inactive) | 1.07 (inactive) and -0.995 (inactive) | -0.125 (inactive) and 0.0633 (inactive) | -0.214 (inactive) and -0.099 (inactive) | 0.0489 and -0.178 | -0.0448 and -0.21 |
| C[N+](C)(C)CCCCNC(=O)[C@@H]1C[C@@H]2C(=O)N[C@@H](CCCC[N+](C)(C)C)C(=O)N2[C@@H]1c1cccc(OCCO)c1 | 0.901 and 1.05 | 0.462 and -0.276 | -0.517 and 0.473 | -0.531 and -0.212 | -0.719 and -0.495 | 0.0138 and 1.44 | -0.393 (inactive) and 0.547 (inactive) | 0.352 and -0.897 | -0.218 and 0.26 | -0.375 (inactive) and -0.0246 (inactive) | -0.249 and -0.0346 | 0.962 (inactive) and 0.187 (inactive) | 0.405 (inactive) and 0.349 (inactive) | -30.9 (active) and -30.3 (active) | -0.239 (inactive) and 0.022 (inactive) | 1.57 (inactive) and 0.24 (inactive) | 0.113 (inactive) and -0.132 (inactive) | -0.0555 (inactive) and 0.517 (inactive) | 0.399 and 0.607 | 1.01 and -0.22 |
| C=CCN(C(=O)C(c1cccs1)N(CCOCCO)C(=O)/C=C\C(=O)O)c1ccc(OC)cc1 (centres undefined) | 0.995 and 1.98 | 0.372 and -0.509 | 1.23 and 0.751 | 1.3 and 1.57 | 0.566 and 0.95 | 0.506 and 1.39 | -2.4 (inactive) and 1.53 (inactive) | -0.0898 and 0.302 | -1.19 and 0.702 | 0.18 (inactive) and 0.294 (inactive) | 0.591 and 0.232 | -1.32 (inactive) and -1.58 (inactive) | 0.0173 (inactive) and 0.605 (inactive) | -1.05 (inactive) and -2.65 (inactive) | 1.07 (inactive) | -1.64 (inactive) and -1.09 (inactive) | 0.997 (inactive) and 1.72 (inactive) | 1.21 (inactive) and 2 (inactive) | 1.25 and 0.952 | 0.336 and -0.325 |
| CC(CO)N1C(=O)[C@@H]2C3C(=O)OCCC=C[C@H]3OC23C=CCN(C(C)(C)C)C(=O)[C@@H]13 (some centres undefined) | -0.418 and -0.461 | -0.142 and -0.791 | -1.27 and -0.487 | -0.388 and 0.885 | -0.0799 and 0.143 | -0.985 and -1.27 | -0.105 (inactive) and -0.534 (inactive) | 0.914 and -0.0183 | 0.157 and -0.365 | -0.731 (inactive) and -0.299 (inactive) | -0.0539 and 0.0517 | 1.97 (inactive) and -0.0328 (inactive) | -1.28 (inactive) and -0.719 (inactive) | -7.96 (inactive) and -3.06 (inactive) | -0.317 (inactive) and 0.329 (inactive) | 1.01 (inactive) and -1.12 (inactive) | -0.57 (inactive) and -0.149 (inactive) | -0.672 (inactive) and -0.246 (inactive) | -0.896 and -0.817 | -0.157 and 0.517 |
| CO[C@@H]1COC(=O)[C@H](Cc2ccccc2)NC(=O)CC=C[C@@H](C)[C@H](OC)COC(=O)[C@@H](C)NC(=O)CC=C[C@H]1C | -0.0911 and -0.304 | 0.686 and -0.191 | 0.0488 and 1.09 | 0.144 and 0.329 | 0.173 and 1.12 | 0.999 and -0.15 | 0.67 (inactive) and 1.56 (inactive) | 0.645 and -0.266 | 0.452 and 0.623 | 0.632 (inactive) and 0.35 (inactive) | 0.959 and 0.62 | -1.78 (inactive) and -1.48 (inactive) | 1.27 (inactive) and 0.921 (inactive) | -0.595 (inactive) and -0.614 (inactive) |  | -1.34 (inactive) and -1.08 (inactive) | 0.357 (inactive) and 0.951 (inactive) | 0.067 (inactive) and 0.74 (inactive) | 1 and -0.289 | -0.203 and -0.192 |
| COC(=O)[C@@]1(Cc2ccc(OC)cc2)[C@H]2c3cc(C(=O)N(C)C)n(Cc4ccc(O)c(OC)c4)c3C[C@H]2CN1C(=O)c1ccccc1 | -0.352 and 0.46 | 0.865 and 0.215 | -0.0117 and 0.763 | 0.0138 and -1.26 | -0.475 and -2.77 | 2.46 and 2.03 | -0.0971 (inactive) and 0.395 (inactive) | 0.178 and -0.792 | -0.74 and -1.95 | 1.06 (inactive) and -1.21 (inactive) | 0.613 and -0.518 | 1.5 (inactive) and 1.69 (inactive) | -0.475 (inactive) and -1.77 (inactive) | 0.243 (inactive) and 0.355 (inactive) | -0.499 (inactive) and -0.347 (inactive) | 0.884 (inactive) and 1.29 (inactive) | 0.247 (inactive) and 0.423 (inactive) | -0.128 (inactive) and -0.102 (inactive) | 0.381 and -2.92 | -0.207 and 0.277 |
